Consider 38 molecules from PubChem BioAssay (EPA / NIEHS).

A structure can be active in one record and inactive in another. Activity calls are given as the source filed them. How the source made its calls: active means hit-call score of the fitted dose curve at least 0.9, where 1 is the maximum; inactive means score below 0.9.

A short description of this experiment: ATG_TA_CIS: Attagene CIS-FACTORIAL HepG2 Assay for human TA Basal Promoter (AID 2282964). The conditions noted are these: HepG2 Attagene CIS-factorial TA basal promoter reporter; actives raise or lower the signal. The procedure: ATG_CIS is a cell-based, multiplexed-readout assay that uses HepG2, a human liver cell line, with measurements taken at 24 hours after chemical dosing in a 24-well plate.ATG_TA_CIS is one of 52 assay component(s) measured or calculated from the ATG_CIS assay. It is designed to make measurements of mRNA induction, a form of inducible reporter, as detected with fluorescence intensity signals by Reverse transcription polymerase chain reaction (RT-PCR) and Capillary electrophoresis technology.Data from the assay component ATG_TA_CIS was analyzed into 1 assay endpoint. This assay endpoint, ATG_TA_CIS, was analyzed with bidirectional fitting relative to DMSO as the negative control and baseline of activity. Using a type of inducible reporter, measures of mRNA for gain or loss-of-signal activity can be used to understand the background control at the transcription factor-level as they relate to the gene . Furthermore, this assay endpoint can be referred to as a secondary readout, because this assay has produced multiple assay endpoints where this one serves a background control function. To generalize the intended target to other relatable targets, this assay endpoint is annotated to the background measurement intended target family, where the subfamily is internal marker.
Human liver HepG2 cells are transiently transfected with multiple reporter transcription units (MRTUs) in 6-well plates using FuGene 6 reagent (Roche; 3 ml FuGene/1 mg DNA). The MRTU constructs are regulated by a cis-regulating element (promoter). […] A major difference between the CIS and TRANS system is that in CIS activities of endogenous TFs are measured, whereas the TRANS assay evaluates changes in activities of exogenous, chimeric NR-Gal4 proteins. […] At the end of 24 hour incubation, total RNA was isolated using TriZol reagent (Invitrogen). The isolated RNA is then reverse-transcribed using oligo(dT) primer and Mo-MLV reverse transcriptase (Invitrogen) with DNAse I (Ambion) treatment for 30 min. The one-tenth of the produced cDNA was amplified by PCR using Taq DNA polymerase (Invitrogen) and two reporter sequence-specific primers. The PCR products were fluorescently labeled by primer extension with 6-arboxyfluorescein (6-FAM) 5'-labeled reporter sequence-specific primer (2 min at 95 C, 20 s at 68 C and 10 min at 72 C) and these products were digested with 5U of HpaI (New England Biolabs) for 2h at 37 C. The fragments were purified using Qiaquick PCR columns (Qiagen), analyzed on an ABI 3130xL genetic analyzer (Applied Biosystems) with peak positions identified by using a set of X-rhodamine (ROX)-labeled MapMarker1000 molecular weight standards (BioVentures). The raw capillary electrophoresis data was processed using Attagraph software (Attagene).
With `O=C(O)C(F)(F)OC(F)(F)C(F)(F)OC(F)(F)C(F)(F)OC(F)(F)C(F)(F)C(F)(F)C(F)(F)F`, the result was inactive.

Consider `Clc1ccc(Nc2nnc(Cc3ccncc3)c3ccccc23)cc1`, for which the half-maximal activity concentration (AC50) was 23.2 µM (active).

With `CCCCCCc1ccc(N)cc1`, the molecule was called inactive.

For the molecule `O=S(=O)(c1ccc(OCc2ccccc2)cc1)c1ccccc1O`, the molecule was classed as inactive.

For the molecule `CCO[Si](C)(C)OCC`, the call was inactive.

On to `CCCCCCCCCCCC`, for which the molecule was classed as inactive.

On to `CC(C)(C)c1ccc(CCC=O)cc1`, for which the result was inactive.

For `c1ccc(CNc2ncnc3c2ncn3C2CCCCO2)cc1` (stereo not given), the outcome was inactive.

On to `CCCCCCCCCCCCCCCCCC[N+](C)(C)Cc1ccccc1`, for which the molecule was classed as inactive.

For `C=CC(=O)OCCC(F)(F)C(F)(F)C(F)(F)C(F)(F)C(F)(F)C(F)(F)F`, the result was inactive.

As for `Cc1ccc2ccc3ccc(C)cc3c2c1`, the molecule was called inactive.

Take `O=C(O)c1cccc(C(=O)O)n1`: the result was inactive.

Regarding `Cc1cncc(C)c1`, the call was inactive.

Consider `O=C(O)CCC(F)(F)C(F)(F)C(F)(F)C(F)(F)C(F)(F)F`, for which the molecule was classed as inactive.

Regarding `FC(F)(F)C1(F)C(F)(F)C(F)(F)C(F)(F)C1(F)F`, the result was inactive.

In the case of `FC1(F)C=CC(F)(F)C1(F)F`, the molecule was called inactive.

As for `C[C@]12CC[C@@H]3c4ccc(O)cc4CC[C@H]3[C@@H]1CC[C@@H]2OC(=O)CCC1CCCC1`, the molecule was called inactive.

Take `FC(F)(F)C(F)(F)C(F)(F)Br`: the molecule was classed as inactive.

`CN(C)c1ccc(C(=C2C=CC(=[N+](C)C)C=C2)c2ccccc2)cc1`: the molecule was called inactive and the AC50 was 0.752 µM (active).

Turning to `FCOC(C(F)(F)F)C(F)(F)F`, the call was inactive.

As for `CCC(C)c1nccnc1OC` (stereo not given), the outcome was inactive.

As for `C=COC(=O)C(C)(C)CCCCCC`, the molecule was called inactive.

As to `CC(O)COc1ccccc1` (stereo not given), the call was inactive.

For `C[C@]12CC[C@@H]3c4ccc(O)cc4CC[C@H]3[C@@H]1C[C@@H](O)[C@@H]2O`, the molecule was classed as inactive.

For `CC(C)C=O`, the molecule was classed as inactive.

`O=C1OC2(c3ccccc31)c1cc(I)c(O)c(I)c1Oc1c2cc(I)c(O)c1I`: the result was inactive.

For `CC=O`, the molecule was classed as inactive.

For the molecule `Oc1cc2ccccc2cc1O`, the outcome was inactive.

Turning to `COCC1CCC(CO)CC1` (stereo not given), the call was inactive.

On to `COC(=O)C(F)(F)C(F)(F)C(F)(F)F`, for which the molecule was classed as inactive.

For the molecule `COC(=O)CC(C(C)=O)C(=O)OC` (stereo not given), the result was inactive.

Consider `O=CC(F)(F)C(F)(F)C(F)(F)C(F)F`, for which the outcome was inactive.

Turning to `CCCCCCCCCC=CCC1CC(=O)OC1=O` (stereo not given), the molecule was classed as inactive.

With `c1ccc2c(c1)CCC2`, the call was inactive.

Turning to `CCC(=O)C=Cc1ccc(OC)cc1`, the outcome was inactive.

For the molecule `CCCCCCCCCCCC[N+](C)(C)Cc1ccccc1`, the AC50 is 17.7 µM (active) and the outcome was inactive.

With `CCc1ccccc1O`, the molecule was called inactive.

`COC(=O)C(F)(F)C(F)(F)C(F)(F)C(F)(F)C(F)(F)F`: the molecule was called inactive.
